Consider nine compounds from PubChem BioAssay.

Active and inactive are the calls of the source.

Assay [1] is described as follows: optical density shifts of acrAB sulA E. coli – strain DRC41, OD650, 48 h, E. coli filamentation inducer project, primary screen (AID 1152).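 Further: E. coli MC1000 strain DRC41 lacking acrAB efflux pump and sulA.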 The conditions noted are these: higher = more signal, called active from +8 up or from −8 down.
Assay [2] in a line: probe aLefty1 binding on compound microarray – biochemical, small-molecule microarray, 635/667 nm fluorescence, primary screen (AID 1153).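 Further: score merges spot fluorescence with signal-to-noise ratio from the scanned slide images.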 The conditions noted are these: higher = more signal.
The nature of assay [3]: plasmodial surface anion channel blockers, osmotic lysis – cell-based, P. falciparum Indochina, OD700, 1 h, primary screen (AID 1154). The conditions noted are these: P. falciparum Indochina infected RBC osmotic lysis, higher = more signal, called active from +8 up or from −8 down.
A short description of assay [4]: plasmodial surface anion channel blockers, osmotic lysis – cell-based, P. falciparum Indochina, OD700, 2 h, primary screen (AID 1155).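 Further: lysis reports solute entry through the parasite surface anion channel PSAC.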 The conditions noted are these: P. falciparum Indochina infected erythrocytes, higher = more signal, called active from +8 up or from −8 down.
Assay [5] is described as follows: changes in parasitized red cell lysis, either direction – P. falciparum Indochina, OD700, 3 h, PSAC antagonist project, primary screen (AID 1156). The conditions noted are these: P. falciparum-infected erythrocytes, osmotic lysis, higher = more signal, called active from +8 up or from −8 down.
Assay [6] is described as follows: plasmodial surface anion channel blockers, osmotic lysis – cell-based, P. falciparum Indochina, OD700, 18 h, primary screen (AID 1157). The conditions noted are these: P. falciparum Indochina infected erythrocytes, osmotic lysis OD700, 18 h; higher = more signal, called active from +8 up or from −8 down.
Assay [7] in a line: S6 kinase pathway phospho-S6 level changes – cell-based, A549, cytoblot, luminescence, serum-stimulated, primary screen (AID 1158).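 Further: serum-stimulated A549 lung adenocarcinoma cells; signal is phosphorylated S6 detected by cytoblot immunostaining with HRP secondary.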 The conditions noted are these: 5 h, higher = more signal.
Assay [8] has as its target NADPH oxidase 2 (Homo sapiens) (UniProt P04839). Nature of the assay: compounds shifting NOX2 Amplex Red fluorescence – cell-based, HEK293-NOX2, PMA-stimulated, NOX inhibitor project, primary screen (AID 1159). Further: test concentration not given here. The conditions noted are these: 45 min, higher = more signal, called active from +8 up or from −8 down.
Assay [9] deals with NADPH oxidase 4 (Homo sapiens) (UniProt Q9NPH5). As to the kind of experiment: compounds shifting NOX4 Amplex Red fluorescence – cell-based, HEK293-NOX4, tetracycline-induced, NOX inhibitor project, primary screen (AID 1160). The conditions noted are these: HEK293-NOX4, Amplex Red H2O2 fluorescence, 45 min; higher = more signal, called active from +8 up or from −8 down.
Assay [10] deals with NADPH oxidase 5 (Homo sapiens) (UniProt Q96PH1). As to the kind of experiment: compounds shifting NOX5 Amplex Red fluorescence – cell-based, HEK293-NOX5, NOX inhibitor project, primary screen (AID 1161). The conditions noted are these: HEK293-NOX5, ionomycin, 45 min, higher = more signal.
Assay [11] can be described thus: compound effects on lung adenocarcinoma cell viability – A549, calcein-AM fluorescence, 48 h, basal, profiling panel (AID 1162). Further: test concentration not given here. The conditions noted are these: higher = more signal.
The nature of assay [12]: compound effects on differentiated 3T3-L1 adipocyte viability – cell-based, 3T3-L1 adipocytes, calcein-AM fluorescence, 48 h, basal, profiling panel (AID 1163). Further: test concentration not given here. The conditions noted are these: 3T3-L1 adipocytes viability, higher = more signal.
Assay [13] is described as follows: compound effects on hepatocellular carcinoma cell viability – HepG2, calcein-AM fluorescence, 48 h, basal, profiling panel (AID 1164). Further: test concentration not given here. The conditions noted are these: higher = more signal.
Assay [14] is described as follows: compound effects on multiple myeloma cell viability – MM1S, calcein-AM fluorescence, 48 h, basal, profiling panel (AID 1165). Further: test concentration not given here. The conditions noted are these: higher = more signal.
Assay [15] can be described thus: calcein-AM signal in unstimulated myeloma cells – cell-based, calcein-AM fluorescence, 48 h, PK04 Diversity Set, profiling panel (AID 1166).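 Further: cells grown under basal conditions without added stimulus; test concentration not given here.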 The conditions noted are these: RPMI8226 myeloma viability, higher = more signal.
A short description of assay [16]: JC-1 mitochondrial signal, unstimulated HepG2 cells – cell-based, JC-1 fluorescence, 24 h, 100 nL compound, profiling panel (AID 1167). Further: test concentration not given here. The conditions noted are these: HepG2 mitochondrial potential, higher = more signal.
A short description of assay [17]: JC-1 mitochondrial signal, unstimulated adipocytes – cell-based, JC-1 fluorescence, 3T3-L1 adipocytes, 24 h, 100 nL compound, profiling panel (AID 1168). Further: test concentration not given here. The conditions noted are these: JC-1 mitochondrial fluorescence, higher = more signal, called active from +8 up or from −8 down.
Assay [18] can be described thus: JC-1 mitochondrial signal, unstimulated myeloma cells – cell-based, JC-1 fluorescence, RPMI8226, 24 h, 100 nL compound, profiling panel (AID 1169). Further: test concentration not given here. The conditions noted are these: JC-1 mitochondrial potential fluorescence, higher = more signal.
Assay [19] in a line: JC-1 mitochondrial signal, unstimulated MM1S myeloma – cell-based, JC-1 fluorescence, 24 h, 100 nL compound, profiling panel (AID 1170). Further: test concentration not given here. The conditions noted are these: MM1S mitochondrial potential, higher = more signal.
Assay [20] can be described thus: resazurin metabolic signal in A549 cells – cell-based, resazurin fluorescence, 24 h, PK04 Diversity Set, profiling panel (AID 1171). Further: test concentration not given here. The conditions noted are these: A549 viability, higher = more signal, called active from +8 up or from −8 down. In general terms: The colour change of resazurin is a common sign of viable cells or microbes.

Sequence of NADPH oxidase 5 (Homo sapiens) (Q96PH1 whole entry, looked up): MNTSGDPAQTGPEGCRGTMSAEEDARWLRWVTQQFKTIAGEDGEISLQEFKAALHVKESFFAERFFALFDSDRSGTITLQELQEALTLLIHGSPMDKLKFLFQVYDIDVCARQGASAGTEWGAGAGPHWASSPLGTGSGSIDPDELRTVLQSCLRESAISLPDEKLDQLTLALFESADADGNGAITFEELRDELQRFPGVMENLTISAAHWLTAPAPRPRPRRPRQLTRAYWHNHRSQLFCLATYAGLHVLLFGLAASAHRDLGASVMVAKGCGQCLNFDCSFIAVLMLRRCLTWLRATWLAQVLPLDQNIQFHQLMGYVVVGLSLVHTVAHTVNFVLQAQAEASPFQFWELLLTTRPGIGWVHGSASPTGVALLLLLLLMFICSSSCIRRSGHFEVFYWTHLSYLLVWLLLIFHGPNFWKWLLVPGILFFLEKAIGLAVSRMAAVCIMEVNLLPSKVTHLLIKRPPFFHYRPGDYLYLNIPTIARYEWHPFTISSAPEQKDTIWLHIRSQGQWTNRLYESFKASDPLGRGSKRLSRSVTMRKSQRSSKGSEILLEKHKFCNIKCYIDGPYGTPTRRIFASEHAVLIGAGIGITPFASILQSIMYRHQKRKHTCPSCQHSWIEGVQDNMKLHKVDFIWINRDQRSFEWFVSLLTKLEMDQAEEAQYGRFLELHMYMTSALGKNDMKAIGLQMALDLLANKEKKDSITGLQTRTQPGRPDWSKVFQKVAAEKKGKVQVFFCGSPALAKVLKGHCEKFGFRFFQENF
Sequence of NADPH oxidase 2 (Homo sapiens) (P04839 whole entry, looked up): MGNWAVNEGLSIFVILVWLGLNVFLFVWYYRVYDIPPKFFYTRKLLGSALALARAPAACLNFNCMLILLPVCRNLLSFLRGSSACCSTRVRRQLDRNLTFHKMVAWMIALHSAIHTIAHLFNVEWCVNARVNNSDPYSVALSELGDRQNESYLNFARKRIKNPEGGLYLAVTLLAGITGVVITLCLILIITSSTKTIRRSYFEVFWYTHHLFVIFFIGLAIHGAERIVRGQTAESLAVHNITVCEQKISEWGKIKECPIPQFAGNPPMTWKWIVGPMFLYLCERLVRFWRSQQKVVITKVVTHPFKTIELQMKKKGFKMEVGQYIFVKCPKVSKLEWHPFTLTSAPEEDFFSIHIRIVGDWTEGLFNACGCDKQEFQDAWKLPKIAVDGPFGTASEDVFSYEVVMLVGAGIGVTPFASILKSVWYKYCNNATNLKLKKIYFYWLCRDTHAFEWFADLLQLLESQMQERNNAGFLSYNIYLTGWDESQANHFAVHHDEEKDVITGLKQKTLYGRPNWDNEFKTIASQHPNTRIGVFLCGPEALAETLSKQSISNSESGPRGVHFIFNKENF
Sequence of NADPH oxidase 4 (Homo sapiens) (Q9NPH5 whole entry, looked up): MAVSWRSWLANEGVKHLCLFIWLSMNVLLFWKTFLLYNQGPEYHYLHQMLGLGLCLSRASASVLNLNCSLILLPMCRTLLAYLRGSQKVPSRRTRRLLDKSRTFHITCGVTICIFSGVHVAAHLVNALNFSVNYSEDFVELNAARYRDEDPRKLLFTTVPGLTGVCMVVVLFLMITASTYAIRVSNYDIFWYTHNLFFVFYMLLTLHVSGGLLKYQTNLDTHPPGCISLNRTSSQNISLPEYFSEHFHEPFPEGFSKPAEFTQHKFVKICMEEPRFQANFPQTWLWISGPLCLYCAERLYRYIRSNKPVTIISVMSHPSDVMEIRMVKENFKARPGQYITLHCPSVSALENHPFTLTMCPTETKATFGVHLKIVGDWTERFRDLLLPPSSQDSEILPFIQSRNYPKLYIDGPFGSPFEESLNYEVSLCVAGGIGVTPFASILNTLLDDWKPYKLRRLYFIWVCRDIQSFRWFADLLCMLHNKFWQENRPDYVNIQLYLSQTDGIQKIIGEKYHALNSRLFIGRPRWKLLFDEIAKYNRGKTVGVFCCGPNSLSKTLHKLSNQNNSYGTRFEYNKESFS

On to `COc1ccc(CC[C@H](O)c2cccc(OCC(=O)OC(C)(C)C)c2)cc1`, for which the z-score was -0.636 (inactive) in assay [1]; 22.8 (active) in assay [3]; 6.97 (inactive) in assay [4]; 0.597 (inactive) in assay [5]; 0.794 (inactive) in assay [6]; 0.118 in assay [7]. Moreover, the z-score in [8] was -2.52 (inactive); in assay [9] it was -0.941 (inactive); in assay [10] it was -4.03; in [11] it was -1.42; in assay [12] it was 0.71; in assay [13], -2.12. The z-score in assay [14] is -2.52; in [15] it was -1.31; in assay [16], -2.71; in assay [17], 1.69 (inactive); in assay [18], -0.84; in [19] it was -0.835. The z-score in assay [20] is 0.41 (inactive). Further, the composite z-score in [2] came out at 0.163.
As to `CC(C)(C)OC(=O)CC[C@]1(C(=O)N2CCOCC2)N=C(c2ccc(OCCCO)cc2)O[C@H]1c1ccccc1CN=[N+]=[N-]`, the z-score in assay [1] was -0.47 (inactive); in assay [3], 13.9 (active); in assay [4] it was 1.71 (inactive); in assay [5], 1.05 (inactive); in assay [6] it was 0.421 (inactive); in assay [7], 0.705. Moreover, the z-score in assay [8] is -1.34 (inactive); in assay [9] it was 0.181 (inactive); in assay [10], -0.476; in assay [11], -0.385; in assay [12], 0.0723; in assay [13], 0.209. Moreover, the z-score in assay [14] is -0.411; in assay [15], -0.563; in [16], 0.432; in assay [17], -0.0219 (inactive); in assay [18] it was -0.166; in [19], -0.324. The z-score in assay [20] is 0.734 (inactive). The compound further came in with a composite z-score in assay [2] of 0.705.
Take `Cc1ccc(F)cc1S(=O)(=O)N[C@@H]1CCN(Cc2ccc3[nH]ccc3c2)C1`: the z-score in assay [1] is -5.9 (inactive); in [3], 3.05 (inactive); in assay [4], 0.843 (inactive); in [5] it was 0.255 (inactive); in [6], 0.673 (inactive); in [7], -0.0977. Moreover, the z-score in [8] is -0.163 (inactive); in assay [9] it was -1.11 (inactive); in assay [10], -1.96; in [11], 0.173; in assay [12], -0.939; in assay [13], -0.696. Also, the z-score in assay [14] is -3.43; in assay [15], -1.63; in [16], -1.33; in [17], -0.261 (inactive); in assay [18], 0.321; in assay [19] it was -1.34. Further, the z-score in assay [20] is -0.0035 (inactive). Further, the composite z-score in [2] is -0.238.
`COC(=O)C(CC#Cc1ccc2c(c1)[C@]1(C(=O)N2)[C@H](c2ccc(O)cc2)N2[C@H](c3ccccc3)[C@H](c3ccccc3)OC(=O)[C@H]2[C@@H]1C(=O)N1CCc2cc(OC)c(OC)cc2C1)C(=O)OC`: the z-score was -0.958 (inactive) in assay [1]; 1.4 (inactive) in assay [3]; 0.923 (inactive) in [4]; 0.848 (inactive) in [5]; 0.591 (inactive) in assay [6]; -0.747 in assay [7]. The z-score was 2.05 (inactive) in assay [8]; 0.706 (inactive) in [9]; 0.218 in [10]; -0.581 in assay [11]; -0.959 in assay [12]; -0.184 in assay [13]. Further, the z-score in assay [14] was -1.71; in [15] it was -4.43; in assay [16] it was -2.15; in [17], 0.124 (inactive); in assay [18], -1.22; in assay [19] it was -1.03. In assay [20], the z-score is -0.0149 (inactive). For the same compound, the composite z-score in assay [2] is 0.156.
Take `Cc1ccccc1C(O)C1C=CC2C(=O)N(c3ccccc3)C(=O)C2N1Nc1ccccc1F` (stereo not given): the z-score in assay [1] is -1.37 (inactive); in assay [3] it was 10.8 (active); in assay [4], 2.28 (inactive); in assay [5], 0.39 (inactive); in assay [6] it was 1.1 (inactive); in [7], -1.16. Further, the z-score in assay [8] is -2.02 (inactive); in [9] it was -5.43 (inactive); in assay [10], -3.71; in assay [11], 0.569; in [12] it was -0.522; in [13], -0.157. Further, the z-score was -0.584 in assay [14]; -0.666 in assay [15]; -2.82 in [16]; -1.49 (inactive) in assay [17]; -0.0566 in [18]; 0.368 in assay [19]. The z-score in assay [20] is -0.425 (inactive). In addition, the composite z-score in assay [2] stood at 0.649.
In the case of `COCCOC(=O)N1C(=O)[C@@]2(c3cc(C#CCC(C(=O)OC)C(=O)OC)ccc31)[C@H](c1ccc(OCCO)cc1)N1[C@H](c3ccccc3)[C@H](c3ccccc3)OC(=O)[C@H]1[C@@H]2C(=O)N1CCCCCCC1`, the z-score in assay [1] is 0.759 (inactive); in assay [3], 3.66 (inactive); in assay [4], 1.98 (inactive); in [5], 1.04 (inactive); in [6] it was 0.901 (inactive); in assay [7], -0.0522. The z-score in assay [8] is 2.05 (inactive); in assay [9] it was 0.397 (inactive); in assay [10], 2.28; in [11], 0.52; in assay [12], 0.586; in [13] it was 0.496. The z-score in assay [14] is -0.169; in [15] it was -0.602; in assay [16] it was 0.119; in assay [17], -2.24 (inactive); in assay [18], -0.635; in assay [19] it was -1.15. Moreover, in assay [20], the z-score was 0.78 (inactive). This compound showed a composite z-score in [2] of 2.81.
In the case of `CCCCC(O)C1C=CC2C(=O)N(C)C(=O)C2N1Nc1ccccc1` (stereo not given), the z-score was -1.37 (inactive) in assay [1]; -0.242 (inactive) in assay [3]; 0.735 (inactive) in assay [4]; 0.243 (inactive) in assay [5]; 1.17 (inactive) in assay [6]; -1.35 in assay [7]. The z-score is -1.32 (inactive) in assay [8]; -3.48 (inactive) in assay [9]; -2.72 in [10]; -0.961 in assay [11]; -1.89 in [12]; -0.595 in [13]. For the same compound, the z-score is -1.29 in [14]; -0.419 in [15]; -1.73 in assay [16]; 0.64 (inactive) in assay [17]; -0.16 in assay [18]; 0.402 in [19]. In addition, the z-score in [20] is -0.98 (inactive). For the same compound, in assay [2], the composite z-score amounted to 0.165.
Consider `CC(C)C(=C=CC[C@@H](O)c1cccc(OCCO)c1)CCO`, for which the z-score in assay [1] is 0.838 (inactive); in assay [3], 2.96 (inactive); in assay [4] it was 0.108 (inactive); in assay [5], 0.607 (inactive); in [6], 0.233 (inactive); in [7], 0.617. Besides, the z-score is -0.841 (inactive) in assay [8]; -0.471 (inactive) in assay [9]; -1.26 in [10]; 0.418 in assay [11]; 0.114 in assay [12]; 0.785 in assay [13]. The z-score in assay [14] was 0.753; in [15] it was -0.25; in assay [16] it was 0.436; in [17], 0.258 (inactive); in assay [18], 0.314; in [19], -1.18. In addition, the z-score in assay [20] is 0.625 (inactive). In addition, in [2], the composite z-score was found to be 0.0919.
As for `[N-]=[N+]=Nc1ccccc1[C@@H]1OC(c2ccc(OCCCO)cc2)=N[C@]1(Cc1ccccc1)C(N)=O`, the z-score was 1.7 (inactive) in assay [1]; 30.7 (active) in assay [3]; 31.3 (active) in assay [4]; 2.22 (inactive) in assay [5]; 3.17 (inactive) in assay [6]; -0.414 in assay [7]. The z-score in [8] was 0.865 (inactive); in [9], 0.46 (inactive); in [10], -1.48; in [11], 0.289; in assay [12], -0.186; in [13], 0.765. In addition, the z-score in assay [14] is -0.835; in assay [15], -2.14; in [16], 0.308; in assay [17], 0.119 (inactive); in assay [18], -0.719; in assay [19], -0.789. Also, the z-score in assay [20] was -0.199 (inactive). Also, in [2], the composite z-score is 0.0576.
